# The list is not random: actives were taken first. Their share in the collection is about 1.4%.
# BJeLR viability: BJeLR cell viability loss; inhibition, % (concentration not given with the values); hit rate 0.17% among 300,000; BJeLR (HRASV12) viability, CellTiter-Glo ATP luminescence, 48 h; in the data active means inhibition above about 50%
# PrPC surface inh: inhibitors of human cell surface prion protein PrPC | AID 720596 | P04156 | hit rate 0.43% among 370,000 | TR-FRET read-out | inhibition, % at 13.8 µM; in the data active means inhibition above about 24%; further: 0% = median of the test wells and 100% = reference compound wells
# DUSP3 inh: blocks human VHR1 dual specificity phosphatase; AID 1654; hit rate 0.52% among 290,000; recombinant VHR phosphatase, pNPP absorbance; inhibition, % at 13.3 µM; in the data active means inhibition above about 50%
# Target sequence (P51452 whole entry, looked up): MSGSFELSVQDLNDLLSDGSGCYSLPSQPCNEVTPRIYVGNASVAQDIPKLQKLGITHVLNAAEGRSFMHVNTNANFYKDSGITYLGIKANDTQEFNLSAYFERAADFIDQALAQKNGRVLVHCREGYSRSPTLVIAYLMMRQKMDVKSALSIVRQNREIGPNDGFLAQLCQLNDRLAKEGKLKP
# ugtP null kill: growth inhibition of S. aureus ugtP deletion strain. S. aureus RN4220 ugtP deletion, OD600 growth, 16 h. growth inhibition, % (no concentration beside the values). hit rate 0.54% among 330,000. AID 1259309; in the data active means growth inhibition above about 68%;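 further: plate controls were untreated wells for no effect and antibiotic for full effect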
# Sa RN4220 lethal: S. aureus RN4220 growth inhibition. OD600, 16 h. inhibition, % (concentration not given with the values). hit rate 0.33% among 330,000; in the data active means inhibition above about 85%;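 further: plate controls were untreated cells for no effect and reference antibiotic for full effect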
# SARS 3CLpro inh-1: SARS-CoV 3CLpro protease inhibition; P0C6X7; recombinant SARS-CoV 3CLpro, quenched FRET peptide cleavage; inhibition, % at 6 µM; hit rate 0.14% among 290,000; in the data active means inhibition above about 12%
# SARS 3CLpro inh-2: confirmation of SARS coronavirus 3C-like protease inhibitors. shares compounds with SARS 3CLpro inh-1. QFRET protease activity assay, 3CLpro. hit rate 36% among 380. inhibition, % at 6 µM. AID 1879; in the data active means inhibition above about 13%
# An asterisk follows results filed as active; nt = not tested or not shown.
SMILES,BJeLR viability,PrPC surface inh,DUSP3 inh,ugtP null kill,Sa RN4220 lethal,SARS 3CLpro inh-1,SARS 3CLpro inh-2
O=C1/C(=C/c2cccc(Cl)c2)SC(=S)N1CCC(=O)N1CCCCC1CCO (centres undefined),-3,11,-12,-6,0,14*,3
O=C(Cn1nnc2ccccc21)c1ccc(Cl)cc1,2,0,10,4,2,35*,35*
CCCC1Cc2ccccc2N1C(C)=O (centres undefined),nt,nt,nt,1,3,nt,nt
CCCCN1CC(=O)N2C(c3ccc(Cl)cc3)C3C(=O)N(CC)C(=O)C3[C@]2(Cc2ccccc2)C1=O (some centres undefined),nt,nt,nt,2,5,nt,nt
CCc1ccc2c(c1)C(NC(C)=O)C(=O)N2CCN1CCOCC1 (centres undefined),-2,-6,-4,nt,nt,14*,50*
CCOC(=O)c1c(NC(=O)CCl)sc(CN(C)C)c1-c1ccccc1,0,0,26,-1,4,31*,59*
CCOC(=O)C1=CN2CCCCC2CC1=O (centres undefined),nt,nt,nt,0,8,nt,nt
O=C1C2C3C=CC(C3)C2C(=O)N1/N=C/c1ccc(-c2ccccc2[N+](=O)[O-])o1 (centres undefined),18,-6,5,nt,nt,12*,-5
O=C(C1=CC(c2csc3ccccc23)CC(OCCCCO)O1)N1CCN(Cc2ccc3c(c2)OCO3)CC1 (centres undefined),nt,nt,nt,7,1,nt,nt
CCOc1ccc(C2C(=C(O)c3ccc(OC)c(OC)c3)C(=O)C(=O)N2c2cc(C)on2)cc1OC (centres undefined),nt,nt,nt,-1,3,nt,nt
Cc1cc(NC(=O)COC(=O)C(Nc2ccc(C(F)(F)F)cc2Cl)C(C)C)no1 (centres undefined),-5,13,-10,-15,-16,14*,13*
CC(=O)OCC(=O)[C@@]1(O)CCC2C3CCC4=CC(=O)C=C[C@]4(C)[C@@]3(Cl)C(Cl)C[C@@]21C (some centres undefined),nt,nt,nt,-3,8,nt,nt
COc1ccc(C(=O)OCCc2ccc(O)cc2)cc1,9,10,-7,-1,11,0,nt
CN(C(=O)c1ccc(F)cc1)c1ccccc1C(=O)NCc1ccccc1,-5,-7,10,-1,-1,2,nt
CCCCCCCCCOC(=O)C1N2C(=O)[C@@H](NC(=O)COc3ccccc3)[C@H]2SC1(C)C (some centres undefined),-1,1,nt,nt,nt,nt,nt
CCc1cc(C(=O)c2ccc(C)cc2)c(NC(=O)CCl)s1,-5,-13,-4,22,4,20*,44*
CC(=O)n1cc(N(C(=O)CCl)c2ccc([N+](=O)[O-])cc2)c2ccccc21,2,-32,-4,74,20,14*,36*
O=C(Nc1ccn(Cc2c(F)c(F)cc(F)c2F)n1)c1ccc(COc2ccccc2Cl)cc1,7,nt,27,3,5,11,nt
COC(=O)[C@@]12CCCCN1C(c1ccc(-c3ccc4c(c3)OCO4)c(OC)c1)C1C(=O)N(C)C(=O)C12 (some centres undefined),nt,nt,nt,-20,3,nt,nt
CC(=O)c1ccc(NC(=O)Nc2ccncc2)cc1,0,10,-3,8,-1,0,nt
O=C(Cc1c(F)cccc1Cl)NCCCn1ccnc1,-2,-5,13,8,2,38*,-5
CCCCn1c(O)c(C(=O)/C=C/c2ccc3c(c2)OCO3)c(=O)[nH]c1=O,4,-5,29,nt,nt,7,nt
CCc1nnc(NS(=O)(=O)c2ccc(NC(=O)/C=C/c3ccccc3Cl)cc2)s1,-1,-5,30,14,5,13*,10
COc1ccc(-c2n[nH]c(C(F)(F)F)c2-c2cc3ccccc3o2)c(O)c1,-3,6,8,100*,100*,14*,9
COC(=O)C1NC(=O)N2C1SC(C)(C)C2C(=O)OC (centres undefined),nt,nt,nt,4,7,nt,nt
SMILES,BJeLR viability,PrPC surface inh,DUSP3 inh,ugtP null kill,Sa RN4220 lethal,SARS 3CLpro inh-1,SARS 3CLpro inh-2
CCN1C(=C2SC(=S)NC2=O)Sc2ccccc21,nt,nt,nt,4,2,nt,nt
Cc1ccc(C)c(N2CCN(C(=O)CCS(=O)(=O)c3ccc4c(c3)NC(=O)C(C)S4)CC2)c1 (centres undefined),-7,1,-6,-3,2,13*,3
CC(=O)N(c1ccc(C(F)(F)F)cc1)S(=O)(=O)c1ccc(N2C(=O)CCC2=O)cc1,11,3,0,3,2,13*,1
CCCCC(C)=CC(NP(=O)(c1ccccc1)c1ccccc1)c1ccccc1 (centres undefined),nt,nt,nt,-3,-5,nt,nt
O=C1NCCOC(=O)C(Cc2ccc(F)cc2)CC=CCC1CC(=O)N(CCO)Cc1ccccc1 (centres undefined),nt,nt,nt,5,5,nt,nt
COc1ccc(CC(N)=NOC(=O)c2ccc(Cl)cc2)cc1,nt,nt,nt,-2,5,nt,nt
CCn1c(CNC(=O)C2CCCCC2)cc2ccccc21,-5,9,30,3,-1,8,nt
C[C@@]12C(=O)N(c3cccc(F)c3)C(=O)N1[C@H](c1ccc(F)cc1)[C@@H]1C(=O)N(C3CCCCC3)C(=O)[C@@H]12,-5,nt,1,nt,nt,14*,6
NC(=O)C1CCCNc2c(F)cc([N+](=O)[O-])cc2C(=O)NC(CCC(=O)O)C(=O)NC(CO)C(=O)N1 (centres undefined),nt,nt,nt,-2,2,nt,nt
COC(=O)CC1c2cc(F)cc(F)c2S(=O)(=O)N1C1CCN(Cc2ccccc2)CC1 (centres undefined),nt,nt,nt,0,6,nt,nt
COC(=O)c1ccccc1NC(=O)c1ccc2c(c1)OCCCO2,3,-4,10,4,11,12*,-2
Cc1ccc(S(=O)(=O)Nc2cc(-c3ccccc3)nn2C)cc1Cl,3,-1,16,-6,20,14*,9
Cc1cc(C)cc(NS(=O)(=O)c2ccc3[nH]cc(C(=O)N4CCc5ccccc54)c(=O)c3c2)c1,7,-1,-2,40,0,14*,-2
CN1CCN2c3ccc(N)cc3CC3(C(=O)NC(=O)NC3=O)C2C1 (centres undefined),-9,2,16,-8,1,22*,63*
CN(C)S(=O)(=O)c1cccc(NC(=O)CSc2cccc3cccnc23)c1,2,4,1,13,1,17*,35*
Cc1ccc(C(=O)C2=C(O)C(=O)N(Cc3cccnc3)C2c2ccc(OC(C)C)cc2)o1 (centres undefined),5,2,-20,21,5,13*,-7
Cc1cc(C(=O)NC2CCCc3c2cnn3-c2ccc(C(C)(C)C)cc2)n[nH]1 (centres undefined),-5,2,2,4,2,13*,2
COc1ccc(C=Cc2nc3sc4c(c3c(=O)o2)CCC4)cc1,nt,nt,nt,1,5,nt,nt
COc1cc(/C=N\NC(=O)Cn2nnc3ccccc32)cc(OC)c1OC,3,-1,12,nt,nt,37*,57*

# Bioassay records: PubChem BioAssay, several laboratories
